Reference: PubChem BioAssay (NCI)
About 83,000 compounds went through this panel and 20% of them were active in at least one assay; those are over-represented in the sample as a whole.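 Cell lines were cultured in 96-well plates, exposed to a single compound concentration, and assessed for percent growth 48 hours later.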 Activity calls are given as the source filed them.

The compounds below were run on LOX IMVI melanoma (assay: NCI-60 one-dose screen, 48 h (100 = growth as untreated, 0 = no growth, -100 = all killed)). Conditions: 10 µM unless noted.
Description: Growth inhibition of the LOX IMVI human tumor cell line is measured as a screen for anti-cancer activity. Cells are grown in 96 well plates and exposed to the test compound for 48 hours. Compounds are tested at a single concentration, which is 10^-5 M for most compounds. The reported endpoint is percent growth (GI% or GIPRCNT), where numbers from 0 - 100% represent growth inhibition, and numbers from -100% - 0 represent cell death. For example, a value of 40 represents 60% growth inhibition. A value of 0 means no net growth occurred over the course of the experiment. A value of -40 indicates 40% of cells at the beginning of the experiment died by the end of the experiment. A value of -100 means all cells are dead at the end of the experiment.
NCI-60 Human Tumor Cell Lines Screen was performed using the standard one-dose NCI protocol, which is described in more detail at https://dtp.cancer.gov/discovery_development/nci-60/default.htm.
Compounds with GIPRCNT values below 10 were considered active. Activity score was based on GIPRCNT using the following formula: […]
Score is 0 for GIPRCNT values of 100 or above, 50 for GIPRCNT values of 0, and 100 for GIPRCNT values of -100.

Row | Compound | growth
1 | COc1ccc(COc2ccc(/C=C3/C(=O)Nc4cc(Cl)ccc43)cc2)cc1 | 94.8% (inactive)
2 | CCCCCCNC(=O)Oc1ccc(/C(=C(/C)c2ccccc2)c2ccc(OCCN3CCCCCC3)cc2)cc1 | -14.5% (active)
3 | COc1ccc(-c2cc(C(=O)N=Nc3c(O)[nH]c4ccccc34)c3ccccc3n2)cc1OC | 105% (inactive)
4 | COc1cccc(N2CCN(c3ncnc4c3[nH]c3ccc(F)cc34)C[C@@H]2C)c1 | 0.646% (active)
5 | COc1cc2nc(-c3ccc(C)cc3)cc(OCCCNCC3CCCO3)c2cc1OC (stereo not given) | -32.2% (active)
6 | COc1cc(-c2nc3ccc(-c4nnc(SCC(=O)Nc5ccc(C(C)=O)cc5)o4)cc3[nH]2)cc(OC)c1OC | 108% (inactive)
7 | O=C(CN1C(=O)/C(=C/c2ccccc2)SC1=S)N1CCOCC1 | -34.9% (active)
8 | Cc1[nH]nc2ncc(C#Cc3cncc(C(=O)Nc4ccc(CN5CCN(C)CC5)c(C(F)(F)F)c4)c3)cc12 | -23.4% (active)
9 | N/C(=N\c1nc2c(Cl)cc(Cl)cc2s1)C(Cl)(Cl)Cl | 1.92% (active)
10 | CC(=O)Oc1ccccc1C(=O)Nc1ccc(C(=O)/C=C/c2cccs2)cc1 | 100% (inactive)
11 | C/C(=N/NC(N)=S)c1ccc(Nc2nc(SCC(C)C)nc(-c3ccc(F)cc3)c2C#N)cc1 | -20% (active)
12 | CN1C(=O)N(c2ccccc2)C2N=C(N/N=C/c3ccccc3)SC21 (stereo not given) | 23.2% (inactive)
13 | O=C1c2c(c3c4cc(Br)ccc4[nH]c3c3ccc4ccccc4c23)C(=O)N1CCO | 66.4% (inactive)
14 | O=C1Nc2cc(Cl)ccc2/C1=C\c1ccc(OCc2ccc(Br)cc2F)cc1 | -92.8% (active)
15 | CC(C)(C)OC(=O)N1C(=O)c2c(c3c4ccccc4[nH]c3c3ccc4ccccc4c23)C1=O | 57.5% (inactive)
16 | CN1C(=S)N(C)C2C1NN=C1SC(c3ccccc3)=CC(=O)N12 (stereo not given) | 92.2% (inactive)
17 | CNC(=O)c1cc(-c2ccc(NC(=O)Nc3ccc(N4CCN(C)CC4)c(C(F)(F)F)c3)cc2)nc2cccnc12 | -92.5% (active)
18 | N#Cc1c(-c2ccc(Cl)cc2)nc(SCc2ccccc2)nc1N1CCNCC1 | -71.5% (active)
19 | CS(=O)(=O)c1ccc(-c2nc3ccccn3c2C=Nc2ccc(Cl)cc2)cc1 | -59.2% (active)
20 | Cc1cccc(/C=C/c2nn3c(-c4ccco4)nnc3s2)c1 | 98.1% (inactive)

Row | Compound | growth
21 | CCOC(=O)c1csc(NC(=O)CSc2nc3sc4c(c3c(=O)n2-c2ccc(Cl)cc2)CCCC4)n1 | 56.5% (inactive)
22 | CCC/C=C/C=C/C(=O)N[C@@H](Cc1cc(F)cc(F)c1)C(=O)N[C@@H]1C(=O)N2CCC[C@H]2C(=O)N2CCCC[C@H]2C(=O)N[C@@H](C)C(=O)N2C[C@H](C)C[C@H]2C(=O)O[C@H]1C | -25.3% (active)
23 | CN(C)CCCNc1c2ccccc2nc2c1oc1ccc(Cl)cc12 | -86.5% (active)
24 | CCN(CC)c1ccc(C=O)c(OCc2cn(CC(=O)Nc3ccc(Cl)cc3)nn2)c1 | 58.8% (inactive)
25 | CCN1CCN(S(=O)(=O)c2oc(-c3ccc(Cl)cc3)nc2C#N)CC1 | -89.2% (active)
26 | CN(C)c1ccc(/C=c2\sc3nc4ccccc4n3c2=O)cc1 | 118% (inactive)
27 | CSCCC(C(=O)O)N1C(=O)/C(=C/c2ccc(O)c(O)c2)SC1=S (stereo not given) | 103% (inactive)
28 | COc1ccc2[nH]cc(-c3cc(N)n4nc(-c5c[nH]c6ccc(OC)cc56)cc4n3)c2c1 | -63.9% (active)
29 | Clc1ccc2c(NCCCN3CCOCC3)c3oc4ccc(Cl)cc4c3nc2c1 | -82.8% (active)
30 | CN(C)CCCOc1c2ccc(Cl)cc2nc2c1oc1ccccc12 | -84.8% (active)
31 | O=C(NNc1nc2cc(F)ccc2n2c(CN3CC4(COC4)C3)ccc12)c1cnccn1 | 19.1% (inactive)
32 | Clc1ccc2oc3c(NCCCn4ccnc4)c4ccccc4nc3c2c1 | -72.1% (active)
33 | C=CCSc1ccc2c(c1)C(N1CCNCC1)=Nc1ccccc1O2 | 51.5% [8.25 µM] (inactive)
34 | COc1cc(-c2ccc3ncnc(NC(C)c4ccccc4)c3c2)cnc1OC (stereo not given) | 34.4% (inactive)
35 | N[C@@H](Cc1cn(-c2c3ccccc3nc3ccccc23)nn1)C(=O)O | 106% (inactive)
36 | COc1ccc(-c2nc3ccc(-c4nnc(SCC(=O)Nc5ccc(C(=O)/C=C/c6ccc(Cl)cc6)cc5)o4)cc3[nH]2)cc1OC | 3.17% (active)
37 | N#Cc1c(-c2ccc(Cl)cc2)nc(SCc2ccc([N+](=O)[O-])cc2)nc1N1CCNCC1 | -61.7% (active)
38 | OC1CCN(CCCOc2c3ccc(Cl)cc3nc3c2oc2ccccc23)CC1 | -85.8% (active)
39 | Cc1ccc(/C=C/c2nn3c(-c4ccco4)nnc3s2)cc1C | 89.3% (inactive)
40 | CCN1C(=S)N(c2ccccc2)C2NC(=O)N(/N=C/C=C/c3ccccc3OC)C21 (stereo not given) | 75.4% (inactive)
